# From article PMC5540273 (PLoS ONE, 2017)
# How the values were obtained:
# [1] = test system: PRKD1
# [2] = test system: PRKD2
# [3] = test system: PRKD3
# [4] = test system: RIPK4
# [5] = test system: RIOK2
# [6] = test system: RIOK3
# [7] = test system: PRKX
# [8] = test system: RAF1
# [9] = test system: ROCK1
# [10] = test system: RIPK2
# [11] = test system: PLK4
# [12] = test system: PRKCI
# [13] = test system: T1, PYK2
# T1 construct: gene PTK2B
# [14] = test system: PLK1
# [15] = test system: PLK2
# [16] = test system: PLK3
# [17] = test system: T2, PKAC-alpha
# T2 construct: gene PRKACA
# [18] = test system: RIOK1
# [19] = test system: PKN1
# [20] = test system: RIPK1
# 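Also: kd values determined as follow-up on hits from a single-replicate KINOMEscan panel screen.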
compound,measurement,setting,value
Cc1cccc(-c2cc(Nc3ccncc3)c3ccccc3n2)n1 [GSK223675],Kd,[1],100 nM
same,Kd,[2],300 nM
same,Kd,[3],210 nM
Cc1cccc(-c2nc(Nc3ccc4[nH]ncc4c3)c3ccccc3n2)n1 [GW857175],Kd,[1],19 nM
same,Kd,[2],15 nM
same,Kd,[3],11 nM
Cc1cc(N2Cc3ccccc3C2)nc(Nc2ccc(S(=O)(=O)N3CCOCC3)cc2)n1.Cl [GSK1669917],Kd,[4],> 10000 nM
Cc1cc(-c2ccc3c(c2)CC[C@@H](N[C@@H](C)c2ccccc2)C3)cnc1N.Cl [GW412617],Kd,[5],650 nM
COc1cccc(-c2cc(-c3c[nH]nc3-c3ccccn3)ccn2)c1 [GW680338],Kd,[6],9600 nM
Cc1ccc(NC(=O)Nc2cccc(Cl)c2)cc1-c1ccc(C(=O)Nc2ccncc2)cc1 [GSK1398468],Kd,[7],7400 nM
same,Kd,[8],180 nM
CSc1nn2c(=O)cc(N3CCOCC3)nc2n1Cc1cccc(C(F)(F)F)c1C [GSK2363608],Kd,[9],46 nM
Cn1cncc1-c1ccc2ncnc(Nc3ccc(OCc4ccccc4)cc3)c2c1 [GW320571],Kd,[10],91 nM
COc1ccccc1CNC(=O)c1cc(C(=O)c2ccccc2C)c[nH]1 [GSK364507],Kd,[11],> 10000 nM
Cc1ccc(NC(=O)Nc2cc(C(C)(C)C)nn2-c2ccccc2)cc1 [GSK1014915],Kd,[8],270 nM
COC(=O)c1c(-c2ccccc2)c2cc(C(=O)O)ccc2c(=O)n1Cc1ccccc1,Kd,[8],170 nM
Cc1ccc(C(=O)Nc2ccc(Nc3ccnc4cc(-c5ccccn5)ccc34)cc2O)cc1.Cl [GW440146],Kd,[6],> 10000 nM
CC(C)(C)c1ccc(C(=O)Nc2cn3cc(Cl)ccc3n2)cc1,Kd,[12],> 10000 nM
same,Kd,[13],> 10000 nM
COc1cc2ncn(-c3cc(OCC4CCCO4)c(C(N)=O)s3)c2cc1OC (stereo not drawn) [GSK204607],Kd,[14],13 nM
same,Kd,[15],4.4 nM
same,Kd,[16],40 nM
same,Kd,[12],> 10000 nM
same,Kd,[6],670 nM
O=S(=O)(c1ccc(-c2ccnc3[nH]ccc23)cc1)N1CCCC1 [GSK846226],Kd,[17],260 nM
same,Kd,[18],610 nM
same,Kd,[5],960 nM
same,Kd,[6],540 nM
same,Kd,[9],330 nM
COC(=O)c1c(-c2ccccc2)c2cc(OC)ccc2c(=O)n1Cc1ccccc1,Kd,[8],390 nM
CN1C(=O)C(Nc2ccc(Cl)c(C(=O)O)c2)=C(c2ccc(Cl)cc2)C1=O [SB-404290],Kd,[19],> 10000 nM
Clc1cc(Cl)cc(Nc2ccnc(Nc3cc(Cl)cc(Cl)c3)n2)c1 [GSK175726],Kd,[5],150 nM
CS(=O)(=O)c1ccc(-c2nc3n(c2-c2ccncc2)CCC3)cc1 [SKF-105942],Kd,[4],> 10000 nM
CCCc1ccc(S(=O)(=O)NC2CCN(c3ccnc(Nc4ccc(F)cc4)n3)C2)cc1 (stereo not drawn) [GSK1379715],Kd,[17],> 10000 nM
Nc1ncnc2[nH]c(-c3ccccc3)nc12 [AH5015],Kd,[11],> 10000 nM
COc1ccc2nc(-c3cccc(C)n3)nc(Nc3ccncc3)c2c1 [GSK204919],Kd,[1],51 nM
same,Kd,[2],34 nM
same,Kd,[3],490 nM
Fc1cc(Cl)ccc1Nc1ccnc2cc(-c3ccc(CN4CCCCC4)o3)ccc12 [GW560116],Kd,[17],> 10000 nM
Cl.NC(=O)c1cccc(Nc2nccc(Nc3ccc(Oc4cccc(Cl)c4)c(Cl)c3)n2)c1 [GW659008],Kd,[10],44 nM
Cl.O=C(Nc1cccc(-c2nn3ncccc3c2-c2ccnc(Nc3cccnc3)n2)c1)c1c(F)cccc1F [GSK312879],Kd,[8],430 nM
COc1cc2ncnc(Nc3ccc4nc(-c5ccccc5)[nH]c4c3)c2cc1OC.Cl [GW282450],Kd,[11],1600 nM
Cc1nnc(-c2ccc3occ(-c4ccc(S(C)=O)cc4)c3c2)[nH]1 (stereo not drawn),Kd,[20],> 10000 nM
Cc1cccc(-c2nc(Nc3cccc(C(N)=O)c3)c3ccccc3n2)n1 [GW876019],Kd,[3],820 nM
Cc1cccc(-c2nc(C)cc(Nc3ccncc3)n2)n1 [GSK257997],Kd,[2],1100 nM
same,Kd,[3],1000 nM
same,Kd,[8],> 10000 nM
Cc1cccc(-c2nc(Nc3ccncc3)c3ccccc3n2)n1 [GW855857],Kd,[1],9.7 nM
same,Kd,[2],17 nM
CC(=O)Nc1nc2cnc(Nc3cc(NC(=O)c4cccc(CCC#N)c4)ccc3C)nc2s1,Kd,[8],> 10000 nM
CCn1c(-c2ccccn2)nc2cnccc21 [SB-736398],Kd,[17],> 10000 nM
same,Kd,[7],> 10000 nM
COc1ccc(Nc2nccc(NCCNC(=O)Nc3ccccc3F)n2)cc1 [GSK1379901],Kd,[2],> 10000 nM
Cc1cccc(-c2nc(-c3ccc(S(C)(=O)=O)cc3)sc2-c2ccnc(NCCc3ccccc3)c2)c1,Kd,[8],150 nM
CC1=C(C(=O)Nc2cc3cn[nH]c3cc2F)C(c2ccc(C(F)(F)F)cc2)CC(=O)N1 (stereo not drawn) [GSK429286],Kd,[7],350 nM
same,Kd,[9],2.7 nM
CN(C)CCN(C)C(=O)c1cc(-c2ccncc2)c(-c2ccc(Cl)c(O)c2)o1.Cl.Cl [SB-710397],Kd,[8],650 nM
